SENP7 block = inhibitors of human SENP7 protease. 1.5% of 330,000 active. recombinant SENP7, Z-RLRGG-aminoluciferin luminescence, 40 min. AID 434973. inhibition, % at 5 µM;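 active means inhibition above about 50% at the single test dose, limit read from the data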;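 further: plate controls were DMSO with enzyme for no effect and no enzyme buffer wells for full effect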
LGR2 antag = inhibitors of bursicon-induced Drosophila LGR2 receptor cAMP signaling; HEK293 LGR2, CRE-luciferase, bursicon-stimulated, 4 h; inhibition, % at 9.99 µM; 0.35% of 380,000 active;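 active means drop in luminescence signal, shown as inhibition above about 50% in the replicate tests, limit read from the data, passing the limit was not always enough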;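 further: agonist challenge used bursicon conditioned medium at about half maximal strength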
SENP8 block-1 = inhibitors of human SENP8 protease; Q96LD8; purified SENP8, Z-RLRGG-aminoluciferin cleavage, luminescence; inhibition, % at 10 µM; 1.2% of 330,000 active; AID 2540; in the data active means inhibition above about 50%
Target sequence (Q96LD8 whole entry, looked up): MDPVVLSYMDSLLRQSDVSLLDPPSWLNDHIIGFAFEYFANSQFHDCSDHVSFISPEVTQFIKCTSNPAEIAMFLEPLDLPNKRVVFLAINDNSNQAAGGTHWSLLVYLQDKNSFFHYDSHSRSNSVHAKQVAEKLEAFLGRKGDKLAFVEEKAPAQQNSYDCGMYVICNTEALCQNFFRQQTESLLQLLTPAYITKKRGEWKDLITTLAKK
HSP90 refold inh = blocks HSP90-mediated luciferase refolding in reticulocyte lysate; Rabbit reticulocyte lysate, luciferase refolding luminescence, 3 h; inhibition, % at 5.6 µM; 0.91% of 290,000 active;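 active means inhibition above the screen-wide mean plus 3 SD, computed separately per campaign, cut at about 16% in these data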;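 further: 0% = DMSO wells and 100% = 60 µM geldanamycin wells; inhibitors lower the luminescence because luciferase stays unfolded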
SENP6 block = inhibitors of human SENP6 protease; Recombinant SENP6 catalytic domain, aminoluciferin luminescence; Q9GZR1; 1.8% of 330,000 active; inhibition, % at 10 µM;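 active means inhibition above about 50% at the single tested dose, limit read from the data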;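 further: plate controls were DMSO wells with enzyme for no effect and DMSO wells lacking enzyme for full effect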
SENP8 block-2 = blocks human SENP8 cleavage of Nedd8 substrate; 0.64% of 360,000 active; inhibition, % at 20 µM; recombinant SENP8, Nedd8 substrate fluorescence; Q96LD8; in the data active means inhibition mostly above about 40%, no sharp cut-off; inactive means mostly below about 27%
SENP8 conf = human SENP8 inhibition, confirmed; shares compounds with SENP7 block; Recombinant SENP8, Z-RLRGG-aminoluciferin luminescence, 60 min; inhibition, % at 12.5 µM; 40% of 6,200 active;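 active means mean inhibition across replicates above about 50%, limit read from the data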
SENP6 conf = confirmation of human SENP6 protease inhibitors. shares compounds with SENP7 block. AID 488915. 58% of 6,200 active. inhibition, % at 12.5 µM. recombinant SENP6, Z-RLRGG-aminoluciferin luminescence
SENP7 conf = human SENP7 inhibition, confirmed. AID 488917. inhibition, % at 12.5 µM. shares compounds with SENP7 block. recombinant SENP7, Z-RLRGG-aminoluciferin luminescence, 40 min. 69% of 6,200 active
Casp3 SENP sel = selectivity test for SENP inhibitors: human caspase-3 inhibition; shares compounds with SENP7 block; purified caspase-3, Z-DEVD-aminoluciferin luminescence, 60 min; inhibition, % at 12.5 µM; 60% of 6,200 active; AID 488918;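 active means mean inhibition above about 50%, limit read from the data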;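 further: plate controls were enzyme with DMSO for no effect and wells without caspase-3 for full effect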
Target sequence (P42574 28-227 limits assumed): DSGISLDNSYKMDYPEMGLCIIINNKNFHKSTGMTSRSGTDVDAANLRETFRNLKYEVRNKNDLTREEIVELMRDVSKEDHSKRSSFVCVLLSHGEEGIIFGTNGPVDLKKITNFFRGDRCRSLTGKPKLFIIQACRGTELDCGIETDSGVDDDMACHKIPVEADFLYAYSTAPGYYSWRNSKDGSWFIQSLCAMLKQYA
Luc interf = luminescence interference (SENP counter-screen); shares compounds with SENP7 block; Pre-incubated SENP8/Z-RLRGG-aminoluciferin, luciferase luminescence interference; inhibition, % at 12.5 µM; 39% of 6,200 active;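 active means mean inhibition above about 50% when retested at one dose, limit read from the data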;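 further: plate controls were DMSO wells with completed reaction for no effect and substrate without enzyme for full effect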
* = called active by the depositor. Only some compounds are listed: those with a hit (about 2.3% of all), similar ones and a draw of the others.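 How the source made its calls, unless noted: active means mean inhibition above about 50% in the one-dose retest (limit read from the data); inactive means the rest.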

O=C(Nc1ccncc1)c1cc2ccccc2cc1O was read as SENP7 block 93.4*, LGR2 antag -75.7, SENP8 block-1 95.8*, SENP6 block 99.2*, SENP8 block-2 -5.9, SENP8 conf 84.6*, SENP6 conf 99.0*, SENP7 conf 102.5*, Casp3 SENP sel 97.3* and Luc interf 45.4.
For Cc1c(C(=O)Nc2cccc([N+](=O)[O-])c2)csc1-c1ccccc1 the results were SENP7 block 97.3*, SENP8 block-1 2.3, HSP90 refold inh -1.8, SENP6 block 72.1*, SENP8 block-2 25.4, SENP8 conf 31.6, SENP6 conf 27.0, SENP7 conf 45.3, Casp3 SENP sel 76.2* and Luc interf 51.9*.
For COc1cc(NC(=O)c2cccc(Br)c2)nc(OC)n1 the results were SENP7 block 36.9, LGR2 antag -72.3, SENP8 block-1 26.0, HSP90 refold inh 0.7, SENP6 block 53.8*, SENP8 block-2 10.8, SENP8 conf 38.6, SENP6 conf 36.3, SENP7 conf 67.6*, Casp3 SENP sel 40.1 and Luc interf 38.2.
COc1ccc(C(=O)NCC(=O)N/N=C/c2ccco2)cc1OC was read as SENP7 block -6.6, LGR2 antag -16.7, SENP8 block-1 -10.5, HSP90 refold inh 6.5, SENP6 block 101.2*, SENP8 block-2 14.4, SENP8 conf 7.3, SENP6 conf 6.9, SENP7 conf 13.8, Casp3 SENP sel 7.1 and Luc interf 6.9.
For C[C@@H]1CCCCO[C@@H](CN(C)Cc2ccncc2)[C@@H](C)CN([C@@H](C)CO)C(=O)c2cc(NC(=O)C3CCCCC3)ccc2O1 the results were LGR2 antag -16.7.
c1ccc(SCc2nc3ccccc3s2)nc1 was read as SENP7 block 48.9, LGR2 antag -74.5, SENP8 block-1 44.8, HSP90 refold inh -2.8, SENP6 block 60.0*, SENP8 block-2 -5.6, SENP8 conf 64.1*, SENP6 conf 61.1*, SENP7 conf 86.4*, Casp3 SENP sel 66.2* and Luc interf 57.3*.
For COc1ccc(C(=O)Nc2cccc(C(=O)O)c2)cc1S(=O)(=O)N1CCCC1 the results were SENP7 block 54.4*, LGR2 antag 2.0, SENP8 block-1 35.8, HSP90 refold inh 2.2, SENP6 block 51.2*, SENP8 block-2 3.2, SENP8 conf 37.8, SENP6 conf 35.8, SENP7 conf 73.4*, Casp3 SENP sel 15.9 and Luc interf 9.3.
CC(C)NC(=O)N[C@H]1CC[C@H](CCNC(=O)C2CC2)O[C@@H]1CO was read as LGR2 antag -1.3.
For Cc1cc(C(=O)N/N=C/C(Cl)=C/c2ccccc2)c(C)o1 the results were SENP7 block 53.0*, LGR2 antag -28.5, SENP8 block-1 27.8, HSP90 refold inh -3.2, SENP6 block 48.6, SENP8 block-2 20.9, SENP8 conf 36.3, SENP6 conf 35.6, SENP7 conf 74.7*, Casp3 SENP sel 41.7 and Luc interf 39.5.
For O=C(Nc1ccc(SC(F)F)cc1)c1ccccc1F the results were SENP7 block 16.8, LGR2 antag -67.0, SENP8 block-1 19.7, HSP90 refold inh -0.6, SENP6 block 50.0*, SENP8 block-2 15.7, SENP8 conf 37.4, SENP6 conf 35.1, SENP7 conf 73.0*, Casp3 SENP sel 41.4 and Luc interf 62.9*.
`CCCCNc1c(-c2ccc(OC)c(SC3CCCCC3)c2)nc2cc(C)ccn12` gave SENP7 block 3.1, LGR2 antag 26.9, SENP8 block-1 3.9, SENP6 block -13.7 and SENP8 block-2 inactive.
`COc1ccc(C)c2sc(=NC(=O)c3ccccc3)n(C)c12` gave SENP7 block 99.0*, SENP8 block-1 5.9, HSP90 refold inh -3.6, SENP6 block 14.9, SENP8 block-2 -388.0, SENP8 conf 4.5, SENP6 conf 78.3*, SENP7 conf 85.4*, Casp3 SENP sel 90.2* and Luc interf 11.5.
Screening COC(=O)Cn1c2ccc(OC)cc2c2nc3ccccc3nc21 returned SENP7 block 1.7, SENP8 block-1 7.0, HSP90 refold inh 0.1, SENP6 block 3.8 and SENP8 block-2 9.8.
`C[C@@H]1CN([C@H](C)CO)C(=O)c2cc(NC(=O)CCC(F)(F)F)ccc2O[C@@H](C)CCCCO[C@@H]1CN(C)C(=O)C1CCCCC1` gave LGR2 antag 9.2.
`C/C(=N\NC(=O)CNc1cccc2ccccc12)c1ccccc1` gave SENP7 block 19.1, LGR2 antag 6.3, SENP8 block-1 54.2*, HSP90 refold inh 0.0, SENP6 block 72.7*, SENP8 block-2 -350.6, SENP8 conf -0.1, SENP6 conf 4.2, SENP7 conf 10.0, Casp3 SENP sel 0.7 and Luc interf -0.1.
For Cc1ccccc1-c1noc(-c2ccccc2C(=O)N2CCCC2)n1 the results were SENP7 block 1.3, SENP8 block-1 -1.1, HSP90 refold inh 4.1, SENP6 block -1.4 and SENP8 block-2 14.0.
For O=C(c1ccccc1-c1nc(-c2ccc(Cl)cc2)no1)N1CCCC1 the results were SENP7 block -17.2, LGR2 antag -36.2, SENP8 block-1 -2.0, HSP90 refold inh 6.4, SENP6 block -11.1 and SENP8 block-2 12.1.
For C[C@@H]1CN([C@@H](C)CO)C(=O)c2cc(C#CCN(C)C)cnc2O[C@H]1CN(C)C(=O)NC1CCCCC1 the results were LGR2 antag 0.1.
COc1ccc(-c2ccc3sc4ccccc4c(=O)c3c2)cn1 was read as SENP7 block 100.5*, LGR2 antag -54.7, SENP8 block-1 14.7, SENP6 block 95.4*, SENP8 block-2 -391.5, SENP8 conf 13.5, SENP6 conf 21.0, SENP7 conf 8.1, Casp3 SENP sel 74.3* and Luc interf 14.2.
Screening Cc1ccc(C(=O)Nc2ccc3c(c2)OCO3)cc1NC(=O)c1ccco1 returned SENP7 block 10.4, LGR2 antag -15.2, SENP8 block-1 -0.7, HSP90 refold inh 0.4, SENP6 block -11.1 and SENP8 block-2 3.8.

Screening data (PubChem)
